Measurements from the supplement of paper PMC10941209.

Test system: HFF
Assay: cell viability relative to DMSO control; higher = less cytotoxic
Conditions: 1 µM; 72 h
Protocol: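 Single-dose cytotoxicity screen of the MMV Pandemic Response Box at 1 uM on human foreskin fibroblasts (HFF), 72 h at 37 C. Viability measured by MTT (OD 550 nm) and normalised to the DMSO control (% survival).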

Compound	cell viability
Clc1ccc(Cn2c(CN3CCCC3)nc3ccccc32)cc1	67.7%
O=C(CCc1ccc2c(c1)OCO2)NCc1ccc(-c2ccccc2F)cc1	65.7%
CCc1cc(CCC(=O)Nc2ccccc2O)c(O)nc1C	71.2%
COc1ccc2nc(-c3ccccc3)cc(O)c2c1	75%
O=C(c1cc(O)nc2ccccc12)N1CCN(c2ccccc2)CC1	67%
CC(N)C12CC3CC(CC(C3)C1)C2 (stereo not given)	63.2%
O=C(O)C(Cc1c[nH]c2ccccc12)N1C(=O)c2ccccc2C1=O (stereo not given)	68.5%
Cc1ccc(NC(=O)c2cc(Cl)ccc2O)cc1	65.7%
Cc1ccc(Oc2ccccc2-c2csc(N=C3NCCCN3)n2)c(C)c1	68.5%
COc1cc(C)c2c(Oc3cccc(C(F)(F)F)c3)c(OC)cc(NC(C)CCCN)c2n1 (stereo not given)	61.2%
COc1ccc(-n2cnc3cc(NCc4ccco4)ccc32)cc1	52%
O=S(=O)(Nc1ccccc1)c1ccc(NC(=S)Nc2ccccc2)cc1	66.2%
CC(C)(C)c1ccc(OCCn2nc(C(=O)O)c3ccccc3c2=O)cc1	70%
CCCC(=O)OCCc1ccccc1	65.3%
CN(C)CCCOc1ccc(-c2ccc3ncc4c(c3c2)n(C2CCOCC2)c(=O)n4C)cn1	60.6%
COc1cc(C(C(=O)NC2CCCCC2)N(C(=O)Cc2c[nH]c3ccccc23)c2ccc(C(C)C)cc2)cc(OC)c1OC (stereo not given)	66.3%
C[C@@H](c1nc(-c2ccc(C#N)cc2)cs1)[C@](O)(Cn1cncn1)c1ccc(F)cc1F	62.9%
CCC[C@@H]1C[C@@H](C(=O)N[C@@H]([C@H]2O[C@H](SC)[C@H](O)[C@@H](O)[C@H]2O)[C@H](C)Cl)N(C)C1	66.8%
O=[N+]([O-])c1cn2c(n1)OC[C@@H](OCc1ccc(OC(F)(F)F)cc1)C2	64.4%
C[C@@H]1O[C@@H]1P(=O)(O)O	65%

Compound	cell viability
CC(=O)N1CCN(c2ccc(OCC3COC(Cn4ccnc4)(c4ccc(Cl)cc4Cl)O3)cc2)CC1 (stereo not given)	62.9%
CCOC(=O)/C=C/[C@H](C[C@@H]1CCNC1=O)NC(=O)[C@H](CC)n1cccc(NC(=O)c2cc(C)on2)c1=O	68.3%
CCC(C)NCC(O)Cn1c2ccc(Cl)cc2c2cc(Cl)ccc21 (stereo not given)	68.3%
CCC(C)(C)c1ccc(CC(C)CN2C[C@@H](C)O[C@@H](C)C2)cc1 (stereo not given in full)	65%
Nc1nnnn1CCOc1c2[nH]c3ccc(Cl)cc3c2cc2c1[nH]c1ccc(Cl)cc12	65.4%
N#CCN1C(=O)COc2cc(F)c(N3C(=O)c4ccccc4C3=O)cc21	63.5%
CCc1cc(O)c(Oc2cccnc2N)cc1F	65.5%
O=C(CCCC(F)(F)F)N1CCC(c2nc(-c3nccs3)no2)CC1	67.4%
C=CCN(C(=O)OCc1ccc([N+](=O)[O-])cc1)C1CCN(CC[C@](C)(CN(C)S(=O)(=O)c2ccccc2)c2ccccc2)CC1	69.6%
OC1O[C@H](CSc2ccc(F)cc2)[C@@H](O)[C@H]1O (stereo not given in full)	67.7%
NC(=O)c1c(N)sc2c1CCCCC2	74.1%
O=c1cc(NCCCN[C@@H]2CCOc3c(Br)cc(Br)cc32)[nH]c2ccsc12	79.4%
CC(=O)O[C@H]1C[C@@]2(C)[C@@H](C[C@@H](O)[C@H]3[C@@]4(C)CC[C@@H](O)[C@@H](C)[C@@H]4CC[C@@]32C)/C1=C(\CCC=C(C)C)C(=O)O	63.5%
COc1ccc(NS(=O)(=O)c2ccc(Cl)s2)cn1	72.2%
CO/N=C(\C(=O)N[C@@H]1C(=O)N2C(C(=O)OCOC(=O)C(C)(C)C)=C(/C=C\c3scnc3C)CS[C@H]12)c1csc(N)n1	66%
CCc1ccccc1OCCN1CCCCCC1	55.1%
Fc1ccc(-c2nc(-c3c[nH]c4ccc(Br)cc34)[nH]c2-c2ccc(F)cc2)cc1	67.2%
COc1ccc(C)cc1NC(=O)c1ccc(S(=O)(=O)N2CCCCC2)cc1	76.4%
C=CCc1cc(Cc2cnc(N)nc2N)cc(OC)c1O	72.9%
N#Cc1c(F)c(Cl)c(NCc2ccccc2)c(C#N)c1F	66.6%
